Test results taken from PubChem BioAssay (EPA / NIEHS).
Records with an inconclusive call do not appear. Active and inactive are the calls of the source. How the source made its calls: active means hit-call score of the fitted dose curve at least 0.9, where 1 is the maximum; inconclusive means response in the unintended direction; inactive means score below 0.9.

These compounds were tested against human RAR-related Orphan Receptor beta (RORb), RORB (gene 6096) (UniProt Q92753) (assay: ATG_RORb_TRANS: Attagene TRANS-FACTORIAL HepG2 Assay for human RAR-related Orphan Receptor beta (RORb) (AID 2283010)).
Sequence of human RAR-related Orphan Receptor beta (RORb), RORB (gene 6096) (Q92753 whole entry, looked up): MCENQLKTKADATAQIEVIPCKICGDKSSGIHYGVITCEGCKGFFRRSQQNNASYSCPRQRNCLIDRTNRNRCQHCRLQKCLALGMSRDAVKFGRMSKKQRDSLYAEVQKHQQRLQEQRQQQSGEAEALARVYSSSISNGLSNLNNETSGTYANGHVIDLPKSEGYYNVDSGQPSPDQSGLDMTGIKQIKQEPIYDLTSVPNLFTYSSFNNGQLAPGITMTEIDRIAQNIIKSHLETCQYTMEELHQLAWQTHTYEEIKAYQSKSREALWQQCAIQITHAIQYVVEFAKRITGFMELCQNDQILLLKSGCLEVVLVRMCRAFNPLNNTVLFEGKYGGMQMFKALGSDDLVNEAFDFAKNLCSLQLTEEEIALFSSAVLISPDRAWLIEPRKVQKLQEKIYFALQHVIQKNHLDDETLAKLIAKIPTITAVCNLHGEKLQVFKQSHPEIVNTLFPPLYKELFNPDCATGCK
Procedure: ATG_TRANS is a cell-based, multiplexed-readout assay that uses HepG2, a human liver cell line, with measurements taken at 24 hours after chemical dosing in a 24-well plate.ATG_RORb_TRANS is one of 30 assay component(s) measured or calculated from the ATG_TRANS assay. It is designed to make measurements of mRNA induction, a form of inducible reporter, as detected with fluorescence intensity signals by Reverse transcription polymerase chain reaction (RT-PCR) and Capillary electrophoresis technology.Data from the assay component ATG_RORb_TRANS was analyzed into 1 assay endpoint. This assay endpoint, ATG_RORb_TRANS, was analyzed in the positive analysis fitting direction relative to DMSO as the negative control and baseline of activity. Using a type of inducible reporter, measures of mRNA for gain-of-signal activity can be used to understand the reporter gene at the transcription factor-level as they relate to the gene RORB. Furthermore, this assay endpoint can be referred to as a primary readout, because this assay has produced multiple assay endpoints where this one serves a reporter gene function. To generalize the intended target to other relatable targets, this assay endpoint is annotated to the nuclear receptor intended target family, where the subfamily is orphan.
Human liver HepG2 cells are transiently transfected with multiple reporter transcription units (MRTUs) in 6-well plates using FuGene 6 reagent (Roche; 3 ml FuGene/1 mg DNA). The MRTU constructs are regulated by a cis-regulating element (promoter). […] A major difference between the CIS and TRANS system is that in CIS activities of endogenous TFs are measured, whereas the TRANS assay evaluates changes in activities of exogenous, chimeric NR-Gal4 proteins. […] At the end of 24 hour incubation, total RNA was isolated using TriZol reagent (Invitrogen). The isolated RNA is then reverse-transcribed using oligo(dT) primer and Mo-MLV reverse transcriptase (Invitrogen) with DNAse I (Ambion) treatment for 30 min. The one-tenth of the produced cDNA was amplified by PCR using Taq DNA polymerase (Invitrogen) and two reporter sequence-specific primers. The PCR products were fluorescently labeled by primer extension with 6-arboxyfluorescein (6-FAM) 5'-labeled reporter sequence-specific primer (2 min at 95 C, 20 s at 68 C and 10 min at 72 C) and these products were digested with 5U of HpaI (New England Biolabs) for 2h at 37 C. The fragments were purified using Qiaquick PCR columns (Qiagen), analyzed on an ABI 3130xL genetic analyzer (Applied Biosystems) with peak positions identified by using a set of X-rhodamine (ROX)-labeled MapMarker1000 molecular weight standards (BioVentures). The raw capillary electrophoresis data was processed using Attagraph software (Attagene).
`CCC(=O)OC(C)(C)C1CC=C(C)CC1` (stereo not given) was tested, and the outcome was “inactive”.
For `CC(=O)OCC=C(C)CCC=C(C)CCC=C(C)C`, the outcome was “inactive”.
`O=S1(=O)CC=CC1` was tested, and the outcome was “inactive”.
In the case of `CCCCC(CC)COCCO` (stereo not given), the outcome is reported as “inactive”.
`Cc1cc(O)c2c(c1)C(=O)c1cc(O)cc(O)c1C2=O` was tested, and the outcome was “inactive”.
For `CC(C)C(=O)OCC=Cc1ccccc1`, the outcome was “inactive”.
In the case of `COC(=O)C(C)Oc1ccc(Oc2ncc(C(F)(F)F)cc2Cl)cc1` (stereo not given), the outcome is reported as “inactive”.
With `CCC(C)COC(=O)CC(C)C` (stereo not given) the outcome was “inactive”.
With `CC(C)Cc1ccccc1` the outcome was “inactive”.
In the case of `O=C1OC2(c3ccc(O)cc3Oc3cc(O)ccc32)c2ccccc21`, the outcome is reported as “inactive”.
For `CC(=O)CCC(=O)O`, the outcome was “inactive”.
With `N#CCCNCCC#N` the outcome was “inactive”.
In the case of `CC(C)C(=O)c1ccccc1`, the outcome is reported as “inactive”.
`OC[C@H]1O[C@@H](O[C@H]2[C@H](O)[C@@H](O)[C@H](O)O[C@@H]2CO)[C@H](O)[C@@H](O)[C@H]1O` was tested, and the outcome was “inactive”.
In the case of `CCOC(=O)CCCCCCCCC(=O)OCC`, the outcome is reported as “inactive”.
In the case of `CC(C)(C)C1CCC(O)CC1` (stereo not given), the outcome is reported as “inactive”.
With `CCCCCCCCCCCCS` the outcome was “inactive”.
In the case of `C=C1CC[C@H]2O[C@]2(C)CC[C@@H]2[C@@H]1CC2(C)C`, the outcome is reported as “inactive”.
For `CC1=C(C=O)C(C)(C)CCC1`, the outcome was “inactive”.
In the case of `CC(C)(C)c1cc(CCC(=O)OCCSCCOC(=O)CCc2cc(C(C)(C)C)c(O)c(C(C)(C)C)c2)cc(C(C)(C)C)c1O`, the outcome is reported as “inactive”.
In the case of `CC(C)CCCC(C)(C)O`, the outcome is reported as “inactive”.
In the case of `CC1=CC[C@@H](C(C)(C)O)CC1`, the outcome is reported as “inactive”.
In the case of `CC/C=C\CCCCO`, the outcome is reported as “inactive”.
For `C=CCOCC(O)CO` (stereo not given), the outcome was “inactive”.
For `CC(C)OB(OC(C)C)OC(C)C`, the outcome was “inactive”.
`O=C(C=Cc1ccccc1)OCCCc1ccccc1` was tested, and the outcome was “inactive”.
`COc1cc(OC)c2ccc(=O)oc2c1` was tested, and the outcome was “inactive”.
`CC(=O)OC(C)(C)C1CC=C(C)CC1` (stereo not given) was tested, and the outcome was “inactive”.
For `c1ccc(OCCOc2ccccc2)cc1`, the outcome was “inactive”.
`ClCCOCCOCCCl` was tested, and the outcome was “inactive”.
`CCC=C(C)C=O` was tested, and the outcome was “inactive”.
With `C=COCC1CCC(COC=C)CC1` (stereo not given) the outcome was “inactive”.
`Cc1cccc(O)c1` was tested, and the outcome was “inactive”.
In the case of `CCCCOCCOCCO`, the outcome is reported as “inactive”.
In the case of `C=C(C)C(N)=O`, the outcome is reported as “inactive”.
In the case of `NC(N)=S`, the outcome is reported as “inactive”.
For `CN(C)C`, the outcome was “inactive”.
In the case of `O=C(OCc1ccccc1)c1ccccc1O`, the outcome is reported as “inactive”.
`CC(C)(O)CCc1ccccc1` was tested, and the outcome was “inactive”.
